Measured values as given in PubChem BioAssay (EPA / NIEHS).
Inconclusive results are not listed. Activity calls are given as the source filed them. The calls were made as follows, unless noted: active = hit-call score of the fitted dose curve at least 0.9, where 1 is the maximum; inactive = score below 0.9.

Legend:
[1] = BSK_SAg_PBMCCytotoxicity: PBMC Cytotoxicity Assessment in the BioMAP Diversity Plus: SAg Assay (AID 2283093); details: primary human HUVEC with PBMC;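 also: fitted both ways against DMSO so a hit may be loss or gain of signal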;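 as to AC50: PBMC superantigen activated with SEB plus TSST-1 one hour after compound addition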
How it was run: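 PBMC viability by Alamar Blue reduction, fluorescence read at 546/580 nm after 6 h dye exposure. Cells were dosed 1 h before SEB plus TSST-1 activation (20 ng/mL final each), then held 90 h; endothelial/PBMC human co-culture.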

[2] = BSK_SAg_Proliferation: Cell Proliferation Assessment in the BioMAP Diversity Plus: SAg Assay (AID 2283095); details: primary human HUVEC with PBMC;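 also: relative cell number as total protein by SRB absorbance in sub-confluent culture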
How it was run: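 Relative cell number in the endothelial cell/PBMC co-culture was quantified at 96 h by SRB staining (0.1% SRB, 10% TCA fixation, read at 560 nm). Curves were fitted in both directions relative to DMSO baseline.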

[3] = BSK_SAg_SRB: Viability Assessment in the BioMAP Diversity Plus: SAg Assay (AID 2283096); details: primary human HUVEC with PBMC;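 also: cells read one day after compound addition; hits may be either gain or loss of signal compared with DMSO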
How it was run: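 Compounds were added to a human vascular co-culture of umbilical vein endothelium and PBMC. After 24 h, parallel cultures were fixed with 10% TCA, stained with 0.1% sulforhodamine B and read at 560 nm. Gain or loss of signal was fitted relative to DMSO.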

[4] = biological target: Cytochrome P450 2C19 (Homo sapiens) (UniProt P33261); assay: NVS_ADME_hCYP2C19: NovaScreen (NVS) CYP450-related Enzyme Activity (ADME) Assay for human CYP2C19 (AID 2283113; active = hit-call score of the fitted dose curve at least 0.9, where 1 is the maximum;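 also: potency for inhibition seen as loss of fluorescent signal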)
How it was run: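 Chemicals first screened in duplicate at 10 uM against recombinant human enzyme produced in insect cells; confirmed actives then run as concentration series. Fluorogenic substrate turnover read by fluorescence after 1 h, normalised to acetonitrile.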

[5] = biological target: human CYP2B6, CYP2B6 (gene 1555) (UniProt P20813); assay: NVS_ADME_hCYP2B6: NovaScreen (NVS) CYP450-related Enzyme Activity (ADME) Assay for human CYP2B6 (AID 2283101; active = hit-call score of the fitted dose curve at least 0.9, where 1 is the maximum)
How it was run: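 Compounds were first screened in duplicate at 10 uM against recombinant enzyme, with the fluorescent product measured after 1 hour. Active compounds were retested over a concentration series. Loss of fluorescence versus acetonitrile control was scored as reduced enzyme activity.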

[6] = biological target: human CYP2D6, CYP2D6 (gene 1565) (UniProt P10635); assay: NVS_ADME_hCYP2D6: NovaScreen (NVS) CYP450-related Enzyme Activity (ADME) Assay for human CYP2D6 (AID 2283107; active = hit-call score of the fitted dose curve at least 0.9, where 1 is the maximum)
How it was run: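 Compounds were first tested in duplicate at 10 uM against recombinant enzyme produced in insect cells, with substrate turnover measured by fluorescence after 1 hour. Decreased signal, referenced to acetonitrile vehicle, was taken as reduced enzyme activity. Active chemicals went on to concentration-response testing.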

[7] = biological target: Cytochrome P450 3A4 (Homo sapiens) (UniProt P08684); assay: NVS_ADME_hCYP3A4: NovaScreen (NVS) CYP450-related Enzyme Activity (ADME) Assay for human CYP3A4 (AID 2283110; active = hit-call score of the fitted dose curve at least 0.9, where 1 is the maximum)
How it was run: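 Recombinant CYP3A4 from insect cells, fluorescence enzyme read-out, 0.33 h after chemical addition. Acetonitrile = negative control/baseline. Primary HTS: 10 uM in duplicate; actives re-tested in concentration series.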

[8] = biological target: human Beta-secretase (BACE), BACE1 (gene 23621) (UniProt P56817); assay: NVS_ENZ_hBACE: NovaScreen (NVS) Enzymatic Assay for human Beta-secretase (BACE) (AID 2283140; active = hit-call score of the fitted dose curve at least 0.9, where 1 is the maximum;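 also: hits are inhibitors that reduce fluorescent substrate signal versus DMSO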)
How it was run: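 Enzyme from SF9 cells was incubated 1 hour with compound and fluorogenic substrate, activity read by fluorescence. Single-concentration duplicates at 25 uM preceded concentration-response follow-up; fitting relative to DMSO baseline.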

[9] = biological target: human Caspase 8 (CASP8), CASP8 (gene 841) (UniProt Q14790); assay: NVS_ENZ_hCASP8: NovaScreen (NVS) Enzymatic Assay for human Caspase 8 (CASP8) (AID 2283146; active = hit-call score of the fitted dose curve at least 0.9, where 1 is the maximum)
How it was run: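 The primary screen tested compounds in duplicate at a single 25 uM concentration, with actives followed up in concentration series. Activity of recombinant (E. coli) protease was measured by fluorescence 1 h post-dose, as signal loss against DMSO.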

[10] = biological target: human Colony Stimulating Factor 1 Receptor (CSF1R), CSF1R (gene 1436) (UniProt P07333); assay: NVS_ENZ_hCSF1R: NovaScreen (NVS) Enzymatic Assay for human Colony Stimulating Factor 1 Receptor (CSF1R) (AID 2283150; active = hit-call score of the fitted dose curve at least 0.9, where 1 is the maximum)
How it was run: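 Compounds screened in duplicate at 25 uM, then concentration-response (top 50 uM) for those passing threshold such as 30% inhibition; recombinant CSF1R activity measured 1 h post-dosing via fluorescent substrate/product mobility-shift separation, loss of signal versus DMSO.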

[11] = biological target: human CYP1A2, CYP1A2 (gene 1544) (UniProt P05177); assay: NVS_ADME_hCYP1A2: NovaScreen (NVS) CYP450-related Enzyme Activity (ADME) Assay for human CYP1A2 (AID 2283102; active = hit-call score of the fitted dose curve at least 0.9, where 1 is the maximum;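 as to AC50: fluorescence from turnover of a fluorogenic substrate by recombinant insect-cell CYP1A2; potency for inhibition since loss of fluorescence marks reduced CYP1A2 activity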)
How it was run: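 Compounds were tested at 10 uM in duplicate against recombinant CYP1A2 produced in insect cells. Enzyme activity was measured by fluorescence 0.5 h after dosing, with loss of signal versus acetonitrile control. Active compounds were re-tested in concentration series.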

[12] = biological target: human Caspase 5 (CASP5), CASP5 (gene 838) (UniProt P51878); assay: NVS_ENZ_hCASP5: NovaScreen (NVS) Enzymatic Assay for human Caspase 5 (CASP5) (AID 2283137; active = hit-call score of the fitted dose curve at least 0.9, where 1 is the maximum)
How it was run: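 Loss of fluorescent signal versus DMSO scored for E. coli-derived human CASP5 cleaving a fluorescent substrate, 2 h post-dosing; compounds first tested at 25 uM in duplicate, hits rerun in concentration series with 50 uM top concentration.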

[13] = biological target: human CYP2A6, CYP2A6 (gene 1548) (UniProt P11509); assay: NVS_ADME_hCYP2A6: NovaScreen (NVS) CYP450-related Enzyme Activity (ADME) Assay for human CYP2A6 (AID 2283099; active = hit-call score of the fitted dose curve at least 0.9, where 1 is the maximum)
How it was run: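 Recombinant human CYP2A6 from insect cells was incubated with chemical for 0.5 h and activity read by fluorescence. Single-concentration duplicates at 10 uM preceded concentration-response testing to 20 uM, with activity referenced to acetonitrile.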

[14] = read-out: Interleukin-8 (IL8), CXCL8 (gene 3576); assay: BSK_SAg_IL8: BioMAP Diversity Plus: SAg Assay for Interleukin-8 (IL8) Biomarker Activity (AID 2283094); details: primary human HUVEC with PBMC; actives raise or lower the signal
How it was run: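 ELISA readout of IL-8 from a superantigen-activated endothelial/PBMC primary human co-culture, taken 24 h post-dosing and fitted in both directions against DMSO; parallel SRB total-protein staining flags overt cytotoxicity.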

[15] = biological target: human Acid Phosphatase 1 (ACP1), ACP1 (gene 52) (UniProt P24666); assay: NVS_ENZ_hACP1: NovaScreen (NVS) Enzymatic Assay for human Acid Phosphatase 1 (ACP1) (AID 2283136; active = hit-call score of the fitted dose curve at least 0.9, where 1 is the maximum)
How it was run: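 Cell-free fluorescence read-out of phosphatase activity, substrate and product separated by mobility shift, taken 1.5 h after compound addition; protein produced in Sf9. Single 25 uM duplicate screen, followed by concentration series for actives, scored as signal loss relative to DMSO.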

[16] = biological target: human AKT serine/threonine Kinase 1 (AKT1), AKT1 (gene 207) (UniProt P31749); assay: NVS_ENZ_hAKT1: NovaScreen (NVS) Enzymatic Assay for human AKT serine/threonine Kinase 1 (AKT1) (AID 2283138; active = hit-call score of the fitted dose curve at least 0.9, where 1 is the maximum)
How it was run: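 Screening first at 25 uM (duplicate), with threshold-passing chemicals re-tested in concentration series to a 50 uM maximum. Kinase activity read by fluorescence with mobility-shift separation of substrate and product, 1 h after dosing, DMSO baseline.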

[17] = biological target: CDK2 (gene 1017) (UniProt P24941); assay: NVS_ENZ_hCDK2: NovaScreen (NVS) Enzymatic Assay for human Cyclin-Cependent Kinase 2 (CDK2) (AID 2283144; active = hit-call score of the fitted dose curve at least 0.9, where 1 is the maximum)
How it was run: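 Compounds screened in duplicate at 25 uM, then in singleton concentration-response to a maximum of 50 uM, against recombinant CDK2; kinase activity read 1 hr after dosing by fluorescence with mobility-shift separation of substrate and product.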

[18] = biological target: human Caspase 4 (CASP4), CASP4 (gene 837) (UniProt P49662); assay: NVS_ENZ_hCASP4: NovaScreen (NVS) Enzymatic Assay for human Caspase 4 (CASP4) (AID 2283143; active = hit-call score of the fitted dose curve at least 0.9, where 1 is the maximum)
How it was run: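 Compounds were first tested in duplicate at 25 uM, and hits were titrated singly to a 50 uM maximum. Recombinant protease from E. coli was read by fluorescence 2 h post-dose, and activity loss was fitted against the DMSO baseline.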

[19] = biological target: human CYP19A1, CYP19A1 (gene 1588) (UniProt P11511); assay: NVS_ADME_hCYP19A1: NovaScreen (NVS) CYP450-related Enzyme Activity (ADME) Assay for human CYP19A1 (AID 2283098; active = hit-call score of the fitted dose curve at least 0.9, where 1 is the maximum;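 also: potency for inhibitors seen as loss of fluorescent enzyme signal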)
How it was run: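 Fluorescence intensity read-out; activity taken as signal loss relative to acetonitrile vehicle. Extracted enzyme, specific substrate, no cells, 0.5 h exposure. Duplicate single-point screen at 10 uM, then concentration–response follow-up for actives.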

Measured: AC50

human CYP2D6, CYP2D6 (gene 1565), sequence (P10635 whole entry, looked up): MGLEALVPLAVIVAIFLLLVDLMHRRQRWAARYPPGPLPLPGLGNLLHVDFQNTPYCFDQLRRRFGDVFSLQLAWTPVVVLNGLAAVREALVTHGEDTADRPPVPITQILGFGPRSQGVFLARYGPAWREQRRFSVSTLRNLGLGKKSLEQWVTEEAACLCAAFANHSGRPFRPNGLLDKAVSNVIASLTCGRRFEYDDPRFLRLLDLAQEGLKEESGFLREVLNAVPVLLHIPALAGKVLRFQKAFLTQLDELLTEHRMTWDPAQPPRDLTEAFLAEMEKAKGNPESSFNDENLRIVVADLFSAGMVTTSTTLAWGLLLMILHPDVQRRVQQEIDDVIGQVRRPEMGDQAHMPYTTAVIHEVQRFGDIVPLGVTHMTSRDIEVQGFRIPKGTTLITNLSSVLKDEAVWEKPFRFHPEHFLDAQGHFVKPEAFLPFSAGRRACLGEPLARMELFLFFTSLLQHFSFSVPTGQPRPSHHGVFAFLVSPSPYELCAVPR
human CYP2B6, CYP2B6 (gene 1555), sequence (P20813 whole entry, looked up): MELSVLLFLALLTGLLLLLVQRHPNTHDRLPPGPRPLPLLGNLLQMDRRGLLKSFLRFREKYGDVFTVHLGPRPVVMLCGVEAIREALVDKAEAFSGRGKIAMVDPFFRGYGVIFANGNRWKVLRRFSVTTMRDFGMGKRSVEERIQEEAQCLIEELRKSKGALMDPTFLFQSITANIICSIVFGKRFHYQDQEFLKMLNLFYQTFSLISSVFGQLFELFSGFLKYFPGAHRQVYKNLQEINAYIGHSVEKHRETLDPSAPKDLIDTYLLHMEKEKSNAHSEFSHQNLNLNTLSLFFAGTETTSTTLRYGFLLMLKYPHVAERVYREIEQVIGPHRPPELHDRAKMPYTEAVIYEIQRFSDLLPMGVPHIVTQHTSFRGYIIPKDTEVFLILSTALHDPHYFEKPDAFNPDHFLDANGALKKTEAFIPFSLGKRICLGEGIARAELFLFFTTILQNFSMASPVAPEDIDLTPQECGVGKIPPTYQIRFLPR
human CYP1A2, CYP1A2 (gene 1544), sequence (P05177 whole entry, looked up): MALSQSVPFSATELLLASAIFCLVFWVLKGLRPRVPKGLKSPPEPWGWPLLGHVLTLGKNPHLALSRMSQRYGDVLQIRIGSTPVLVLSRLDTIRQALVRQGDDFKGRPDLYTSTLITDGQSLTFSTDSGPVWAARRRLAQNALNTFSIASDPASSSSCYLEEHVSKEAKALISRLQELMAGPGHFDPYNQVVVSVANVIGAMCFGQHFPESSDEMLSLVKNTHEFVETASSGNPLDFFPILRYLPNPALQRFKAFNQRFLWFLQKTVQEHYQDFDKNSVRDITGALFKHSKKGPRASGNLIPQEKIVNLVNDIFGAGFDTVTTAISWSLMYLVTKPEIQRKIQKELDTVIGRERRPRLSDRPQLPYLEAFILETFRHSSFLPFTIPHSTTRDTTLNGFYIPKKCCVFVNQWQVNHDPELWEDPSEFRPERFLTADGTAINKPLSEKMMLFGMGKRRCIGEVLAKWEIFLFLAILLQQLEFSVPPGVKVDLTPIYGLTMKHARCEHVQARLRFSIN
Cytochrome P450 3A4 (Homo sapiens), sequence (P08684 whole entry, looked up): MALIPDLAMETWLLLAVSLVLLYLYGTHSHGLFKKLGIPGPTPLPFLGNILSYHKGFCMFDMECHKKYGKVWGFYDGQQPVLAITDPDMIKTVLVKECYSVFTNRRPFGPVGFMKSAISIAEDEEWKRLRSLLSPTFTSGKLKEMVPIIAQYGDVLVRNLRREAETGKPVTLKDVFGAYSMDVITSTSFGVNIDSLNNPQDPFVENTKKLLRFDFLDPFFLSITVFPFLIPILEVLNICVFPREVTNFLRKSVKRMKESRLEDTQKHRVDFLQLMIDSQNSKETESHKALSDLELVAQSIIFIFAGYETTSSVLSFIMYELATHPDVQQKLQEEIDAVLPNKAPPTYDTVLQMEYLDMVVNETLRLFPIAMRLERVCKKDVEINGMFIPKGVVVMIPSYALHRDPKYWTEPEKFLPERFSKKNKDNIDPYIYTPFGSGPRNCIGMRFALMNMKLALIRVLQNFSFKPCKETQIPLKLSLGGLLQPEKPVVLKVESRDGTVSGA
human Colony Stimulating Factor 1 Receptor (CSF1R), CSF1R (gene 1436), sequence (P07333 whole entry, looked up): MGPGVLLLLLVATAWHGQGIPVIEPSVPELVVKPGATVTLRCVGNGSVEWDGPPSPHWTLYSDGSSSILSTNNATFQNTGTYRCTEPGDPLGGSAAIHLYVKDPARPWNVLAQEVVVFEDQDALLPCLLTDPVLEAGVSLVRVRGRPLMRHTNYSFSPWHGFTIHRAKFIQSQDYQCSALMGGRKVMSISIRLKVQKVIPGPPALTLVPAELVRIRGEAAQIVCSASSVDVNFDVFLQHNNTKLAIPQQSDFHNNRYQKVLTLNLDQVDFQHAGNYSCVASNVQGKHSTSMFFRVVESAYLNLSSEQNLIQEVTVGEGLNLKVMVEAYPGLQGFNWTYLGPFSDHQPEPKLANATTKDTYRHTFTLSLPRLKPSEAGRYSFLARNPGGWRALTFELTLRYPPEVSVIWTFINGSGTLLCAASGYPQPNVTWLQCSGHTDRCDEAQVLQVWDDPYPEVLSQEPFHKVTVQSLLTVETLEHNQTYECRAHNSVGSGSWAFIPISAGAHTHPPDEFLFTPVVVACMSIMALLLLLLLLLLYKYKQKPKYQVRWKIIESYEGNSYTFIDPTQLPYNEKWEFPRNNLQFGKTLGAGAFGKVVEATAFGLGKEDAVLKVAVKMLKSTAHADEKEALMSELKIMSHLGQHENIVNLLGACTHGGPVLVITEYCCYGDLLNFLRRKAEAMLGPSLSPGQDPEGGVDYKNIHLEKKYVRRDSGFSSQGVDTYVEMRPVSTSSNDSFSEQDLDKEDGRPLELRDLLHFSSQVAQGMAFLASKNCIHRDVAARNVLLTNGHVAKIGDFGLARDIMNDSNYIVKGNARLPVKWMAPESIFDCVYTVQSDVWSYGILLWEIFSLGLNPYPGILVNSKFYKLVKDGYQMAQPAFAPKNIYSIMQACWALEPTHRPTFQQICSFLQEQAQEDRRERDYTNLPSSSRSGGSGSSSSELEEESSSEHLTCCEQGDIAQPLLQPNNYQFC
human Beta-secretase (BACE), BACE1 (gene 23621), sequence (P56817 whole entry, looked up): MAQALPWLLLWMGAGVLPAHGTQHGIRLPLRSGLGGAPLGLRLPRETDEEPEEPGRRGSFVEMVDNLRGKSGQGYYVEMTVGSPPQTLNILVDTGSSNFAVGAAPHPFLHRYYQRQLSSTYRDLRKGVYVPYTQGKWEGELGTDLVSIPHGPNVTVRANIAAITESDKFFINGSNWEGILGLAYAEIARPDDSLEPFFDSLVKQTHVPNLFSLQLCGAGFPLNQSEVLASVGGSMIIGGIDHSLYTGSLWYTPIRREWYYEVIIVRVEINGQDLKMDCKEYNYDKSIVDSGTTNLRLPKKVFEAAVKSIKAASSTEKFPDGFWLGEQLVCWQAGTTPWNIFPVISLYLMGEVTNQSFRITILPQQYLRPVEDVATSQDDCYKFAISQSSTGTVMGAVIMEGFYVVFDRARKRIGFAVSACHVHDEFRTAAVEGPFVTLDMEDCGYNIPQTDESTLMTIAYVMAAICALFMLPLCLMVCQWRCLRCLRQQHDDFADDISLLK
human Caspase 8 (CASP8), CASP8 (gene 841), sequence (Q14790 whole entry, looked up): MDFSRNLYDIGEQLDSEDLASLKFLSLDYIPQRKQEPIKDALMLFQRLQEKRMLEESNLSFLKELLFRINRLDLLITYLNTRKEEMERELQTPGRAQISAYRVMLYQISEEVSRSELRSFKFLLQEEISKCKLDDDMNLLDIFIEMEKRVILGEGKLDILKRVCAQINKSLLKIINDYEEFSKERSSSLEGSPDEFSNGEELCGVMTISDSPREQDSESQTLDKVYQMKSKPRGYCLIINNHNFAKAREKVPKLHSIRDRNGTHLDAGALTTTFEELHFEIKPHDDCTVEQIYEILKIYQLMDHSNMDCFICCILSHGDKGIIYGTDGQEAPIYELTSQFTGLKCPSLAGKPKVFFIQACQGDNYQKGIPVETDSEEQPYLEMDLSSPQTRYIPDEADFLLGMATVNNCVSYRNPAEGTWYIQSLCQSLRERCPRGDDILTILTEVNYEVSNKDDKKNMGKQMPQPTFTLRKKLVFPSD
human AKT serine/threonine Kinase 1 (AKT1), AKT1 (gene 207), sequence (P31749 whole entry, looked up): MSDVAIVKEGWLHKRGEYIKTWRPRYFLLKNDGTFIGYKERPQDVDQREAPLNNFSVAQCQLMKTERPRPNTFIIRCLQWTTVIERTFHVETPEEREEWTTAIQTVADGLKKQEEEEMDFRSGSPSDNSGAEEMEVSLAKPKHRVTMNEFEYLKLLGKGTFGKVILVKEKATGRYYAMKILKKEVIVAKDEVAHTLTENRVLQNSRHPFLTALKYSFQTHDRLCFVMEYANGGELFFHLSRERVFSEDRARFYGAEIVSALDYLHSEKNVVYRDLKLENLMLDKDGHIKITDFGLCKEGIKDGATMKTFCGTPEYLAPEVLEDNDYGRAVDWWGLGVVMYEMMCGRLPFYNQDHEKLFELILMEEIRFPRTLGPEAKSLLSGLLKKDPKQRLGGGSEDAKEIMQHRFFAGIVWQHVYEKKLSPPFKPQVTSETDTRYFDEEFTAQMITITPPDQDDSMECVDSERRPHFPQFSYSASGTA
human Caspase 4 (CASP4), CASP4 (gene 837), sequence (P49662 whole entry, looked up): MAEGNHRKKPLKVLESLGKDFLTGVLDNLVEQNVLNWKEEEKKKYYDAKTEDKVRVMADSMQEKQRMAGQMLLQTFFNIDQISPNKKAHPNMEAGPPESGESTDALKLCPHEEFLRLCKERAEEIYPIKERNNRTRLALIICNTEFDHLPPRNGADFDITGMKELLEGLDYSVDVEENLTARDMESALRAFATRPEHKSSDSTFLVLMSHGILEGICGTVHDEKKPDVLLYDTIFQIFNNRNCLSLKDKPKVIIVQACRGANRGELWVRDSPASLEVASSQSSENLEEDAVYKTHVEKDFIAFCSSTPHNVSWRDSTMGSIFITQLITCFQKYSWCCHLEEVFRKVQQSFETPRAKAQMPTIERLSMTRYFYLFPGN
human Acid Phosphatase 1 (ACP1), ACP1 (gene 52), sequence (P24666 whole entry, looked up): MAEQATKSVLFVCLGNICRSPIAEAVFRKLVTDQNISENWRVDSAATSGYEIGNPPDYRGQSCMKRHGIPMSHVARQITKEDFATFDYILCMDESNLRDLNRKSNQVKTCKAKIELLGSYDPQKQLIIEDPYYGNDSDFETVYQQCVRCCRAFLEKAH

O=C(O)CC(O)C(=O)O (stereo not drawn)
active: [4] 12.9 µM
inactive: [1] | [2] | [3]

CC(=O)OCCC(C)C
inactive: [1] | [2] | [3] | [5] | [6] | [7]

O=C1CCC(N2C(=O)c3ccccc3C2=O)C(=O)N1 (stereo not drawn)
inactive: [1] | [2] | [3] | [8]

CC(C)CCO
inactive: [1] | [2] | [3] | [9]

CCOC(=O)CC(CC(=O)OCC)(OC(C)=O)C(=O)OCC
inactive: [1] | [2] | [3]

COCCOc1cc2cc(C(=O)NC3CCN(C(C)C)CC3)n(CC(=O)Nc3ccc(Cl)cn3)c2cn1
inactive: [1] | [2] | [3] | [10]

O=C(OC[C@H]1O[C@@H](OC(=O)c2cc(O)c(O)c(OC(=O)c3cc(O)c(O)c(O)c3)c2)[C@H](OC(=O)c2cc(O)c(O)c(OC(=O)c3cc(O)c(O)c(O)c3)c2)[C@@H](OC(=O)c2cc(O)c(O)c(OC(=O)c3cc(O)c(O)c(O)c3)c2)[C@@H]1OC(=O)c1cc(O)c(O)c(OC(=O)c2cc(O)c(O)c(O)c2)c1)c1cc(O)c(O)c(OC(=O)c2cc(O)c(O)c(O)c2)c1
inactive: [1]
active: [2] 6.18 µM | [3] 9.72 µM | [11] 2.01 µM | [4] 2.34 µM | [12] 0.136 µM | [8] 3.11 µM

O=C1OC(=O)C2C3C=CC(C3)C12 (stereo not drawn)
inactive: [1] | [2] | [3]

CCOCCO
inactive: [1] | [2] | [3] | [13]

COc1ccc(/C=C/S(=O)(=O)NC(=O)c2ccc(C)cc2Cl)cc1
inactive: [1] | [3]
active: [2] 6.54 µM

COc1cccc(-c2ccc(/C=C\CN3CCCCCC3)cc2Cl)c1
active: [14] 25 µM | [3] 27.2 µM
inactive: [2]

CCOC(=O)COc1ccc2c(c1)CC(NCC(O)c1cccc(Cl)c1)CC2 (stereo not drawn)
inactive: [7]
active: [1] 27.2 µM | [2] 31.7 µM | [3] 27.2 µM | [6] 2.51 µM | [4] 5.22 µM

Cc1[nH]cnc1C[C@H]1CCc2c(C)c3ccccc3n2C1=O
active: [1] 30.7 µM | [2] 31 µM | [3] 26.8 µM | [5] 4.01 µM | [11] 1.78 µM | [6] 3.98 µM | [4] 0.636 µM

Cn1c(=O)cc(Oc2ccc(F)cc2F)c2cnc(NCC(C)(C)O)nc21
inactive: [1] | [2] | [3] | [7]

C1N2CN3CN1CN(C2)C3
inactive: [1] | [2] | [3]

O=C(O)c1cc(N=Nc2ccc(S(=O)(=O)Nc3ccccn3)cc2)ccc1O
inactive: [1] | [2] | [3] | [15] | [16] | [17] | [10]

CCCCCCCCCCCCCCCO
active: [1] 30.7 µM | [2] 29.5 µM | [3] 34.6 µM

CCOc1cccc(-n2cc(C(=O)N3CCN(c4cc(C(=O)O)c5ccccc5c4)CC3)nc2-c2ccc(C)cc2)c1
active: [1] 26.9 µM | [2] 24.6 µM | [3] 14.1 µM | [12] 18.3 µM | [8] 10.5 µM
inactive: [18]

NC(=O)NO
active: [16] 16.5 µM
inactive: [1] | [2] | [3]

Cc1ccc(C)c(O)c1
inactive: [1] | [2] | [3] | [9]

COCCOCCOCCOC
inactive: [1] | [2] | [3] | [9]

CCNc1ccccc1
inactive: [1] | [2] | [3] | [9]

CNS(=O)(=O)c1cc(C(=O)N2CCC(CCN3C4CCC3CC(n3c(C)nc5ccccc53)C4)(c3cccc(F)c3)CC2)c(Cl)cc1F (stereo not drawn)
inactive: [18]
active: [1] 12.6 µM | [2] 10.4 µM | [3] 16.7 µM | [7] 4.08 µM | [4] 6.01 µM | [10] 39.1 µM

CC/C(=C\C(=N/O)C(N)=O)C(C)[N+](=O)[O-] (stereo not drawn)
inactive: [1] | [3]
active: [2] 20 µM

CCCCCCc1ccc(O)cc1O
inactive: [11] | [8]
active: [1] 33.1 µM | [2] 31 µM | [19] 4.09 µM | [5] 4.64 µM | [6] 8.17 µM | [4] 4.91 µM

CC1(C)C(=O)N(Br)C(=O)N1Br
inactive: [1] | [2] | [3]
